Laboratory results taken from ChEMBL document CHEMBL4513146, “CO-ADD screening of Karazin Kharkiv National University (Ukraine) compounds”.
Hit rate of the full screen: of about 21,000 compounds, fewer than 10 showed an effect of 50% or more. These entries were drawn from the full list. Results with a measured potency or affinity are listed apart.

test system: Acinetobacter baumannii; settings: Concentration 32 ug.mL-1;; ASSAY_TEST Inhibition of Bacterial Growth; detection method Absorption (OD600); MEDIA CAMHB; plate type 384well; NBS; CORNING #3640; time 18 hr

In order of rising Inhibition:
1. CCc1nnc2ccc(S(=O)(=O)N(Cc3ccc(OC)cc3)c3cccc(F)c3)cn12  -12.55%
2. COc1ccc(-c2cc3c4nn(CC(=O)Nc5cc(OC)cc(OC)c5)c(=O)n4ccn3n2)cc1  -11.34%
3. Cc1ccc(NC(=O)Cn2nc3c4c5c(sc4ncn3c2=O)CCCC5)c(Cl)c1  -9.66%
4. Cc1ccc(-c2cc3c4nnc(SCC(=O)Nc5ccc(C#N)cc5)n4ccn3n2)cc1  -8.65%
5. COc1ccccc1NC(=O)Cn1nc2c3c4c(sc3ncn2c1=O)CCCC4  -5.75%
6. COc1ccc(NC(=O)Cn2nc3c4c5c(sc4ncn3c2=O)CCCC5)cc1  -5.35%
7. CCCCn1c(=O)c2sccc2n2c(=O)n(CC(=O)c3ccc(C)cc3C)nc12  -4.56%
8. COc1cccc(-n2ccn3c(SCC(=O)c4ccc(C)cc4)nnc3c2=O)c1  -4.26%
9. COc1cccc(Oc2nccn3c(=O)n(CC(=O)Nc4ccc5c(c4)OCO5)nc23)c1  0%
10. O=C(CSc1nnc2c(=O)n(-c3ccc(Br)cc3)ccn12)Nc1cc(F)ccc1F  0.45%
11. CCOc1ccc(NC(=O)Cn2nc3c(Oc4ccc(C)cc4)nccn3c2=O)cc1  0.89%
12. CCOc1ccc(C(=O)Cn2nc3n(CCC(C)C)c(=O)c4sccc4n3c2=O)cc1  1.79%
13. Cc1ccc(Oc2nccn3c(=O)n(CC(=O)Nc4ccc(C)cc4Br)nc23)cc1  2.31%
14. O=C(CSc1nnc2c(=O)n(-c3cccc(F)c3)ccn12)Nc1ccc(Br)cc1  3.4%
15. CCOc1ccc(-n2ccn3c(SCC(=O)c4ccc(C)cc4)nnc3c2=O)cc1  4.11%
16. Cc1ccc(F)cc1NC(=O)CSc1nc2ccccc2n2c(C)nnc12  5.49%
17. CCOc1ccc(NC(=O)Cn2nc3c(Oc4cccc(OC)c4)nccn3c2=O)cc1  5.77%
18. Cc1ccc(-c2ccc3nn(CC(=O)Nc4ccc(C#N)cc4)c(=O)n3n2)cc1C  6.14%
19. CCc1nnc2c(S(=O)(=O)N(Cc3cccc(C)c3)c3cccc(Cl)c3)cccn12  8.48%
20. CCCc1nnc2c(=O)n(CC(=O)Nc3ccc(C(C)=O)cc3)c3ccccc3n12  9.58%
21. O=C(Cn1nc2nc(Nc3ccc(F)cc3)ccn2c1=O)Nc1cc(F)ccc1F  12.46%
